Screening data: PubChem BioAssay, several laboratories
This is a sample that favours compounds with a hit; in the whole collection about 4.7% have one here.
SKKanGAS inh – S. pyogenes SKKanGAS growth inhibitors in kanamycin, primary screen, streptokinase expression inhibitor project, SKKanGAS strain, BacTiter-Glo luminescence. 6 h. inhibition, % at 7.5 µM. hit rate 1.3% among 300,000. AID 1662, 2009;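 active means mean replicate score, as percent of positive control median, at least 50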;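 further: strain carries kanamycin resistance gene driven by streptokinase promoter and grows in 40 µg/ml kanamycin; loss of luminescence reflects streptokinase promoter inhibition or plain growth inhibition; 0% = median of DMSO wells and 100% = positive control at its reference dose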
tim23-1 inh – growth inhibitors of tim23-1 mutant yeast, primary screen, luminescence, uHTS; inhibition, % at 20 µM; S. cerevisiae tim23-1 growth, BacTiter-Glo luminescence, 24 h; hit rate 1.3% among 330,000;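 active means growth inhibition of the mutant yeast at or above 50%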;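 further: temperature-sensitive mutant grown at 25 °C; plate controls were DMSO-treated mutant yeast for no effect and medium wells lacking yeast for full effect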
Calb FLC – C. albicans growth inhibition with fluconazole, primary screen, CaCi-2 strain, Alamar Blue fluorescence; growth inhibition, % (test concentration not listed); C. albicans CaCi-2 (fluconazole-resistant clinical isolate) + fluconazole, 48 h; hit rate 0.57% among 300,000;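 active means growth inhibition above about 58% in most replicates, limit read from the data, passing the limit was not always enough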;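 further: all wells also contain fluconazole at 8 µg/ml as a sub-toxic cotreatment; 0% = median of DMSO wells and 100% = median of geldanamycin control wells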
TIM10 inh – growth inhibitors of isogenic TIM10 control yeast, primary screen, counter-screen for tim10-1 yeast inhibitor project, luminescence, uHTS | hit rate 1.4% among 330,000 | S. cerevisiae TIM10 strain growth, BacTiter-Glo luminescence, 24 h | inhibition, % at 10 µM;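 active means inhibition of 40% or more at the single tested concentration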;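 further: wild-type TIM10 isogenic control strain grown at permissive 25 °C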
PfHsp90 yeast 2 – growth inhibition of PfHsp90-expressing yeast, primary screen, antimalarial PfHsp90 inhibitor project, S. cerevisiae, BacTiter-Glo luminescence, single point, set 2 | hit rate 0.32% among 310,000 | AID 504621, 2011 | BacTiter-Glo ATP, 48 h; yeast lacking PDR1 and PDR3 efflux regulators | inhibition, % at 9.4 µM;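 active means every replicate shows inhibition above about 80%, whatever the replicate mean, limit read from the data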;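 further: 0% = DMSO neutral controls and 100% = 20 µM radicicol positive controls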
tim10-1 inh – growth inhibitors of tim10-1 mutant yeast, primary screen, luminescence, uHTS. S. cerevisiae tim10-1 ts strain growth, BacTiter-Glo, 24 h. inhibition, % at 20 µM. hit rate 2.2% among 330,000. AID 463190, 2010;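 active means inhibition of at least 40%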;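 further: mutant grown at 25 °C; 0% = DMSO wells with yeast and 100% = wells holding no yeast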
tim23-1 confirm – tim23-1 mutant yeast growth inhibitors, confirmation, luminescence, single concentration | shares compounds with tim23-1 inh | S. cerevisiae tim23-1 growth, BacTiter-Glo luminescence, 24 h | inhibition, % at 20 µM | hit rate 83% among 4,400;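 active means inhibition above about 39% in either of two replicate wells at 20 µM, limit read from the data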;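 further: temperature-sensitive tim23-1 mutant grown at 25 °C; 0% = DMSO wells with yeast and 100% = medium wells without yeast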
Starred values were filed as active, the others as inactive; ? = inconclusive; · = no result given.

SMILES	SKKanGAS inh	tim23-1 inh	Calb FLC	TIM10 inh	PfHsp90 yeast 2	tim10-1 inh	tim23-1 confirm
O=c1[nH]c(C2CCN(S(=O)(=O)c3ccc(C(F)(F)F)cc3)CC2)nc2c1nnn2Cc1ccccc1	27.5	-0.4	23.1	12.2	-2.4	3.5	·
Cc1cc(C(=O)CCl)c(C)n1CCc1ccc(Cl)cc1	-21.0	55.1*	-32.0	0.4	-10.6	3.7	53.2*
Nc1nc(-c2ccccn2)nc(N)c1Cc1c(F)cccc1Cl	-0.3	-20.4	?	-20.1	-23.2	-55.5	·
O=C(Nc1ccc2c(c1)OCCO2)c1cccc(Cl)c1	0.5	51.5*	-23.3	33.2	20.6	-6.5	57.0*
O=C(/C=C/c1ccco1)NC(=S)Nc1ccccc1	1.7	53.8*	-8.3	5.2	-14.3	21.3	28.8
CC(=O)c1nn(-c2cccc(Br)c2)cc1C(=O)c1ccc(Br)cc1	5.8	-19.2	-7.1	-7.8	-32.9	12.0	·
Oc1c(Cl)cc(Cl)cc1C=Nc1ccc(Br)cc1	9.5	73.9*	-0.9	28.6	20.4	11.5	71.8*
Cc1cc(C(=O)N/N=C/c2ccc([N+](=O)[O-])s2)c2ccccc2n1	13.4	64.7*	30.5	27.4	-1.6	31.6	59.4*
Cc1onc(-c2ccccc2)c1C(=O)N(Cc1ccccc1)C(C)C	5.2	35.7	-8.7	28.5	22.8	18.0	·
CCOc1ccc(OCCSc2nc3ccccc3[nH]2)cc1	-11.0	60.1*	-11.7	26.4	-17.5	15.7	31.9
O=C(N/N=C/c1ccc([N+](=O)[O-])s1)c1ccccc1Br	9.1	76.7*	6.1	18.2	4.9	-4.6	64.3*
CCCCNc1c(-c2ccc(OC)c(SC(C)CC)c2)nc2cc(C)ccn12 (stereo not drawn)	·	55.2*	·	19.7	-11.8	29.0	50.8*
CC(C)(C)C(C(=O)n1cccc1C#N)c1ccccc1 (stereo not drawn)	·	5.4	·	1.9	-21.4	9.5	·
CCc1nc(N2CCN(C(=O)CCl)CC2)c2c3c(sc2n1)CC(C)CC3 (stereo not drawn)	13.1	55.4*	2.4	38.0	1.4	15.1	38.7
CCOC(=O)c1[nH]cnc1C(=O)N1CCC(C)CC1	·	-7.5	·	-14.6	-2.8	-16.2	·
Cc1cc(C)n(CCC(=O)N2CCCC(Nc3ccc(F)cc3)C2)n1 (stereo not drawn)	4.3	15.4	5.2	1.2	10.1	7.7	·
C#CCOCCOCCOCCNc1nc(N2CCN(C(=O)CCCCCCCCCCNC(=O)Cn3cc(CCCCCN)nn3)CC2)nc(N2CCN(C(=O)CCCCCCCCCCNC(=O)[C@H](CO)n3cc(CCCCCN)nn3)CC2)n1	·	52.8*	·	10.6	11.3	34.2	45.5*
COC(=O)NCC(C)OC(=O)Nc1cccc(Cl)c1 (stereo not drawn)	-4.5	-1.6	-12.7	-5.2	7.0	-7.3	·
CC(=O)c1ccc(NS(=O)(=O)c2cccc(C(=O)Nc3ccccc3C(=O)O)c2)cc1	3.6	-5.5	-1.0	-2.6	-12.9	-2.4	·
O=C(O)/C=C/c1ccc([N+](=O)[O-])o1	-17.9	3.6	11.9	0.3	10.2	-0.6	·
Cc1ccccc1-c1ocnc1C(=O)Nc1ccccc1NC(=O)c1ccccn1	2.3	50.3*	-4.2	35.4	-24.2	33.9	49.2*
Cc1csc2nc(CSc3nncn3-c3ccccc3)c(Br)n12	-3.8	10.9	-4.1	-13.7	-7.7	5.9	·
CCCOc1ccc(CNC(=O)C2CCN(C(=O)N3CCOc4ccccc43)CC2)cc1	5.9	18.4	3.9	-0.8	16.2	12.4	·
O=C(Nc1cccc(N=Cc2cc(Cl)cc(Br)c2O)c1)c1ccco1	8.7	77.7*	2.8	11.8	42.7	19.7	89.8*
Cc1ccc(OCC(=O)N2CCCC(CO)(CCOc3ccccc3)C2)cc1 (stereo not drawn)	-2.4	31.3	-2.9	7.0	-16.7	28.5	·
SMILES	SKKanGAS inh	tim23-1 inh	Calb FLC	TIM10 inh	PfHsp90 yeast 2	tim10-1 inh	tim23-1 confirm
CC(=O)N1CCN(C(=O)COC(=O)CNC(=O)c2ccc(C)cc2)CC1	·	-9.6	·	-0.3	9.6	-14.2	·
COc1ccc2[nH]c(C(=O)N3CCN(Cc4ccccc4)CC3)cc2c1OC	-11.3	28.8	0.0	13.9	10.6	4.3	·
C[C@H](NC(=O)c1ccccc1)C(=O)Nc1nc(-c2ccccn2)cs1	19.4	17.3	-4.7	-10.4	-43.8	15.0	·
O=c1cc(-c2ccccc2Cl)oc2c(NS(=O)(=O)c3cc(Cl)cc(Cl)c3O)ccc(O)c12	109.1*	51.9*	?	27.2	·	4.3	-222.4
C=CCc1cccc(/C=N/NC(=O)CNc2cccc3ccccc23)c1O	7.8	57.1*	92.2*	19.4	-31.1	27.3	72.7*
O=C(CN1CCN(Cc2ccc3c(c2)OCO3)CC1)NCC(F)(F)F	1.7	3.9	-0.3	-5.6	-21.9	-4.2	·
O=C(NCc1ccccc1)C(c1cccnc1)N(C(=O)c1csnn1)c1ccccc1 (stereo not drawn)	0.6	-0.3	-8.8	-14.0	14.8	-10.0	·
COc1ccc(CC2=CC(=O)c3ccccc3C2=O)cc1	66.1*	66.5*	33.6	35.8	4.2	29.9	74.9*
C=CCn1c(-c2cc(-c3ccc(C)cc3)nc3ccccc23)n[nH]c1=S	2.7	59.8*	49.1	39.5	-84.4	33.1	52.6*
FC(F)(F)c1ccccc1/C=N/n1c(COc2ccccc2)n[nH]c1=S	7.9	50.1*	7.9	23.6	19.6	25.8	37.2
NCCNc1ccc(C(=O)N2c3ccccc3Sc3ccccc32)cc1[N+](=O)[O-]	-2.1	18.8	4.3	-1.0	10.6	16.8	·
COc1ccc(C(=S)N2CCN(c3ccccc3C)CC2)cc1	7.3	51.1*	6.3	32.4	-12.7	28.2	39.9*
O=C(Cc1cccc2ccccc12)Nc1c(F)cccc1F	-1.2	-4.0	-5.7	7.5	-21.4	-20.8	·
FC(F)(F)COc1nc(N2CCOCC2)nc(N(c2ccccc2)c2ccccc2)n1	5.7	32.4	2.1	27.6	2.2	15.4	·
CC1(C)OC(=O)C(=Cc2ccc[nH]2)C(=O)O1	-2.0	75.8*	0.4	4.7	11.5	11.5	53.2*
COc1ccc(NC(=O)Nc2nc3c(s2)CCCC3)cc1	-3.7	62.6*	80.1*	24.4	23.3	20.1	50.0*
Cc1c(C)c2c(OCC(=O)N3CCC(C(=O)O)CC3)cc3c(c2oc1=O)CCC(C)(C)O3	9.3	-8.9	1.7	0.2	-1.8	-10.9	·
CCCC(NC(=S)NCC1CCCO1)C12CC3CC(CC(C3)C1)C2 (stereo not drawn)	?	50.8*	-24.6	36.8	-46.6	38.9	50.9*
Oc1ccccc1-c1cc(C(F)(F)C(F)F)nc(-c2ccccc2)n1	6.1	2.1	-3.1	-2.8	19.2	11.3	·
